Rows were chosen to be rich in hits. Some 3.5% of all compounds tested hit in one or more screens of this group.
Pf apPOL block = Pf-apPOL inhibitors, biochemical, fluorescence; Recombinant Pf-apPOL, molecular beacon fluorescence, 1.5 h; Plasmodium falciparum apicoplast DNA polymerase (apPOL); inhibition, % at 10 µM; 0.25% of 210,000 active; AID 1794808, 2022
mHTT-CaM PPI inh = mutant huntingtin-calmodulin interaction inhibitors – biochemical, AlphaScreen, primary screen; 3.6% of 190,000 active; inhibition, % at 15 µM; AlphaScreen His-mHTT/GST-CaM binding, luminescence; P42858
Each line names hits and unclear results; the compound was inactive in the other large screens. Rule as the data show it: active = inhibition above about 50%; inactive = the rest.

COc1cc(OC)c2ccc(=O)oc2c1C(CC(=O)N1CCCCC1)c1ccc2c(c1)OCO2 (stereo unspecified)	none
Cc1ccc(CN2C(=O)C(=O)c3cc(S(=O)(=O)N4CCOCC4)ccc32)cc1	mHTT-CaM PPI inh 89
COc1ccccc1CNC(=O)C1CCN(c2nc3ccccc3[nH]2)CC1	none
Cc1ccccc1N(CC(=O)NCc1ccco1)S(C)(=O)=O	Pf apPOL block 65
O=C1CCC(=O)N1c1ccc(Sc2ccc([N+](=O)[O-])cc2)cc1	none
CCOc1ccc(CNC(=O)c2cc(NC(C)=O)cc3nc(C)ccc23)cc1	none
CCOC(=O)Nc1ccc2c(c1)Nc1ccccc1CC2	none
COc1cc(OC)c2c(-c3cccc(-c4cccc(C)c4)c3)cc(=O)oc2c1	none
O=C(Nc1nc2ccccc2[nH]1)c1ccc(-n2ccnc2)nn1	mHTT-CaM PPI inh 94
CCC(=O)Nc1cccc(-c2noc(C3CCCN(C(=O)c4cccs4)C3)n2)c1 (stereo unspecified)	none
CCC(C)Oc1ccc(/C=C2\NC(=O)N(Cc3ccccc3F)C2=O)cc1 (stereo unspecified)	none
COc1cccc(CN2CCc3c(cc(C(=O)NCc4ccccc4OC)n3C)C2)c1	none
COc1cc(/C=C2/C(=O)N(c3ccc(Cl)c(Cl)c3)N=C2C)cc(OC)c1OC	none
CCN1CCc2c(sc(NC(=O)c3ccnn3C)c2C(N)=O)C1	none
CCOc1cc(-c2ccc(OCc3ccccc3)c(OC)c2)cc(=O)c2c(C)oc(C)c12	mHTT-CaM PPI inh 70.0
CC(=O)Nc1ccc(N2C(=O)CC(N3CCN(c4ccccc4)CC3)C2=O)cc1 (stereo unspecified)	none
CC(=O)N1c2ccccc2CCc2ccc([N+](=O)[O-])cc21	none
COc1ccc(OC)c(NC(=O)c2c(N)sc3c2CCC3)c1	none
O=C(Nc1ccc(F)cc1)c1cc2n(n1)CCCN(Cc1cccc(F)c1)C2=O	none
Cc1ccc(Cl)cc1N(C)C(=O)C1CCN(c2cc(=O)n(C)c(=O)n2C)CC1	mHTT-CaM PPI inh 50
O=C1CSC(c2cn(-c3ccccc3)nc2-c2cc3ccccc3oc2=O)N1Cc1ccco1 (stereo unspecified)	none
C[C@@H](c1ccccc1)N1C[C@@H](COCc2ccccc2)Oc2cc(N3CCC[C@H]3C(N)=O)ccc2S1(=O)=O	none
[N-]=[N+]=N[C@@H](CCN1CC[C@H](OCc2ccccc2)CCC1=O)c1ccccc1	mHTT-CaM PPI inh 51
O=C(Nc1ccc(Br)cn1)c1cc2nc(-c3cccs3)cc(C(F)(F)F)n2n1	none
COc1ccc(CNC(=O)c2cnn3c(C)c(Cc4ccc(Cl)cc4)c(C)nc23)cc1	none
CC(=O)N1CCN(C(=O)C23CC4(C)CC(C)(CC(C)(C4)C2)C3)CC1	none
O=[N+]([O-])c1cccc(CSc2ccc3nnc(-c4ccccn4)n3n2)c1	mHTT-CaM PPI inh 98
CCC(=O)Nc1cccc(-c2noc(C3CCCN(C(=O)c4cc5ccccc5[nH]4)C3)n2)c1 (stereo unspecified)	mHTT-CaM PPI inh 59.1
CC1=Nc2ccccc2C1=Cc1sc(=N)n(-c2nccs2)c1O	mHTT-CaM PPI inh 100
N#CC1=C(N)Oc2cc(O)c(C=Nc3ccc(Br)cc3)cc2C1c1ccco1 (stereo unspecified)	mHTT-CaM PPI inh 100.0
O=C1C(Nc2cccc(I)c2)=C(N2CCCC2)C(=O)c2ccccc21	mHTT-CaM PPI inh 99
Nc1ccc(Oc2cccc(Oc3ccc(N)cc3)c2)cc1	mHTT-CaM PPI inh 52
CC(C)C(=O)NC(c1ccco1)c1ccc2cccnc2c1O (stereo unspecified)	mHTT-CaM PPI inh 100
COc1ccccc1CC(=O)Nc1ccc(OC)c(OC)c1	none
O=C(Cn1nc2c(c1NC(=O)c1c[nH]c3ccccc13)CSC2)NCCc1ccccc1	mHTT-CaM PPI inh 92.9
COc1ccc(NS(=O)(=O)c2ccc3[nH]c(=O)sc3c2)cc1	none
CCN(CC)c1ccc(C2Oc3nc(SC)nnc3-c3ccccc3N2C(C)=O)c(OC)c1 (stereo unspecified)	mHTT-CaM PPI inh 59.0
Cc1ccc(C(=O)CN2C(C(=O)c3ccccc3)=C(N(C)C)c3ccccc3S2(=O)=O)c(C)c1	mHTT-CaM PPI inh 55.0
Cc1ccc(-c2nc3ccccn3c2NC(=O)C(C)Cl)cc1 (stereo unspecified)	none
Cc1cccc(N(C)C(=O)CN2C(=O)NC3(CCC(C(C)(C)C)CC3)C2=O)c1 (stereo unspecified)	none
COc1ccccc1N(CC(=O)NCc1ccco1)S(C)(=O)=O	none
N#Cc1ccc(/C=C2/SC(=Nc3ccccc3Cl)NC2=O)cc1	none
CCc1ncn2ccn(Cc3cccc(C#N)c3)c(=O)c12	none
O=C1C2C(c3ccccc3)CC=CC2[C@H](c2cccc(Br)c2)N1Cc1ccccc1 (stereo partly specified)	mHTT-CaM PPI inh 100
Clc1ccc(Nc2nc(NCCCn3ccnc3)nc3nc[nH]c23)cc1	mHTT-CaM PPI inh 99
CCCCN1CCc2nc(Nc3ccc(OC)cc3)ncc2C1	mHTT-CaM PPI inh 52
COCC(=O)N1CCCC2(C1)Nc1ccccc1NC2=NCc1ccccc1 (stereo unspecified)	mHTT-CaM PPI inh 51
CC(C)CC1C(=O)N(Cc2cn(CCC3OCCCO3)nn2)CCS(=O)(=O)N1Cc1ccc(-c2cccc(N(C)C)c2)cc1 (stereo unspecified)	mHTT-CaM PPI inh 69.3
CC(C)Cc1ccc(S(=O)(=O)N2CCC3(CC2)NCCN=C3NC2CCCC2)cc1	none
COc1ccccc1CNC(=O)CCCN1C(=O)CCn2nc(C)cc21	none
COc1cccc(C(=O)Nc2c3c(nn2-c2ccccc2)CCC3)c1OC	none
CCC1(C)CC(=O)N(c2ccccc2)C1=O (stereo unspecified)	none
O=C(c1cc2ccccc2o1)N1CCN(c2ccc(C(F)(F)F)cc2[N+](=O)[O-])CC1	none
CCCc1ccc(OCC(O)CN2CCN(c3ccc(OC)cc3)CC2)cc1 (stereo unspecified)	mHTT-CaM PPI inh 60.9
COC(=O)c1ccc2c(=O)n(CCc3ccccc3)c(N3CCCCC3)nc2c1	none
Cc1cccc(NC(=O)CSC2=Nc3ccccc3C3=NC(c4ccccc4)C(=O)N23)c1 (stereo unspecified)	none
O=C(c1cccs1)c1ccc(OCc2nn[nH]n2)c(Cl)c1Cl	none
COc1ccc(OC)c(/C=C2/N=C(c3cccc(C)c3OC)OC2=O)c1	none
O=c1ccc(-c2ccccc2)nn1CCc1nc(-c2ccc(F)cc2)no1	none
Cc1sc2nc(C)n(N=Cc3cccnc3)c(=O)c2c1C	none (no result: mHTT-CaM PPI inh)
CCc1ccccc1NC(=O)N1CC(c2nc(C)no2)C2(CCOCC2)C1 (stereo unspecified)	none
Cc1cccc(CN2CCCN(c3ccc(NC(=O)C(C)C)cc3)C2=O)c1	none
COC[C@@H]1CCCN1c1ccc2c(c1)O[C@@H](COCc1ccccc1)CN([C@H](C)c1ccccc1)S2(=O)=O	none
O=C(NCC1CCCO1)c1cc(Sc2ccc(F)cc2F)nc2ccccc12 (stereo unspecified)	none
COc1ccc(NS(=O)(=O)c2cc(Cl)ccc2Cl)cc1Cl	none
Cc1ccc(NS(=O)(=O)c2cc(Br)cc3c2N(C(=O)C2CC2)CC3)c(Cl)c1	none
Oc1c(C(Nc2cccc(C(F)(F)F)c2)c2ccccn2)ccc2cccnc12 (stereo unspecified)	mHTT-CaM PPI inh 99
O=c1[nH]c2c(s1)C(c1cccnc1)C1C3CCC(C3)C1S2 (stereo unspecified)	none
COCCNS(=O)(=O)c1cc(Br)cc2c1N(C(=O)C1CC1)CC2	none
COc1cc(/C=C2\C(C)=C([N+](=O)[O-])CS2(=O)=O)ccc1O	mHTT-CaM PPI inh 87
Cc1c(N=Cc2ccc(O)cc2)c(=O)n(-c2ccccc2)n1C	none
CCN(c1ccc(OC)cc1)S(=O)(=O)c1ccc2[nH]c3c(c2c1)CCCCC3	mHTT-CaM PPI inh 70
COc1cccc(-c2noc(C3CCCN3C(=O)NCc3ccc(F)cc3)n2)c1 (stereo unspecified)	mHTT-CaM PPI inh 75.6
O=C(NCCNC(=O)c1ccccc1O)c1ccccc1O	none
